The text below walks through data of PubChem BioAssay (NCI).

The panel holds about 83,000 compounds, 20% with a hit somewhere; the sample as a whole holds those more often.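 The endpoint reported here, percent growth, reads 100 for growth as untreated, 0 for no net growth and -100 for all cells dead.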 Unmarked numbers belong to inactive results. Active and inactive are the calls of the source. The calls were made as follows: active = growth percent below 10; inactive = the rest.

What all share (experiment): NCI-60 one-dose screen, 48 h (100 = growth as untreated, 0 = no growth, -100 = all killed)
Common to all, as to conditions: 10 µM unless noted

Experiment [1] relates to HCT-15 colon.
In experiment [2] the test system is HT29 colon.
Experiment [3] has as its system SNB-75 CNS.
Experiment [4] relates to SNB-19 CNS.
Experiment [5] concerns U251 CNS.
The test system of experiment [6] is PC-3 prostate.
Experiment [7] relates to SK-MEL-5 melanoma.
Experiment [8] deals with UACC-62 melanoma.
The test system of experiment [9] is LOX IMVI melanoma.
For experiment [10], the system named is SK-MEL-28 melanoma.
Experiment [11] concerns SK-MEL-2 melanoma.
Experiment [12] has as its system EKVX NSCLC.
Experiment [13] relates to SN12C renal.
Experiment [14] has as its system UO-31 renal.
Experiment [15] relates to TK-10 renal.
Experiment [16] relates to ACHN renal.
The subject of experiment [17] is CAKI-1 renal.
For experiment [18], the system named is A498 renal.
In experiment [19] the test system is CCRF-CEM leukemia.
The test system of experiment [20] is MOLT-4 leukemia.

Regarding `COc1cnc2c(c1)C(=O)c1c-2n(CCCN2CCNCC2)c(=O)c2cc([N+](=O)[O-])ccc12`, the growth is -80.7% (active) in experiment [1]; -80% (active) in [2]; 2.92% (active) in [3]; -40.7% (active) in experiment [4]; -93.3% (active) in experiment [5]; -82.3% (active) in experiment [6]. Further, the growth in [7] was -7.99% (active); in [8], -82% (active); in [9] it was -86.5% (active); in [10] it was -76.6% (active); in experiment [11], 77.8%; in [12], -64.6% (active). Also, the growth is -71.5% (active) in [13]; -79.3% (active) in experiment [14]; 32.4% in experiment [15]; -88.4% (active) in [16]; -94.5% (active) in experiment [17]; 16.9% in experiment [18]. Further, the growth was -23% (active) in experiment [19] and -4.73% (active) in experiment [20].
For the molecule `CCCCCCCCSC1=CC(=O)C(OC)=C(OC)C1=O`, the growth in [1] is 10.9%; in experiment [2], 35.4%; in experiment [3], 75.7%; in experiment [4], 79.3%; in experiment [5], 42.5%; in experiment [6], -13.9% (active). For the same molecule, the growth in [7] was 4.84% (active); in experiment [8], 42.9%; in experiment [9] it was -48.7% (active); in [10], 72.4%; in experiment [11], 26.3%; in experiment [12], 43.8%. Besides, the growth in [13] was 10.7%; in experiment [14], -92.7% (active); in experiment [15], -99.3% (active); in [16], -77.8% (active); in experiment [17], -45.6% (active); in experiment [18], 65.5%. Besides, the growth is -15.8% (active) in experiment [19] and -5.17% (active) in experiment [20].
For the molecule `COc1ccc(C(=O)/C=C/c2c[n+](=O)c3ccc(F)cc3n2[O-])cc1`, the growth in experiment [1] is 101%; in [2], 106%; in [3] it was 106%; in [4], 103%; in experiment [5], 95.1%; in [6], 104%. Besides, the growth in experiment [7] is 111%; in [8], 92.1%; in experiment [9] it was 94.2%; in experiment [10], 111%; in [11], 112%; in experiment [12] it was 92%. For the same molecule, the growth in [13] is 96.2%; in experiment [14] it was 87.8%; in experiment [15], 106%; in [16] it was 102%; in experiment [17], 95.2%; in experiment [18] it was 109%. The results for the growth in experiment [19] and in [20] were 95.9% and 107%, respectively.
Regarding `CCN(CC)CCC(=O)c1ccc(OC)c2ccccc12`, the growth in experiment [1] was 107%; in experiment [2], 109%; in [3], 89.1%; in [4] it was 87%; in [5], 95.4%; in [6], 102%. Also, the growth in experiment [7] was 107%; in experiment [8], 90.6%; in experiment [9], 86.8%; in experiment [10], 122%; in experiment [11], 91.7%; in [12], 94%. Also, the growth in experiment [13] was 106%; in experiment [14], 62.3%; in experiment [15], 60.1%; in experiment [16], 105%; in experiment [17] it was 88.7%; in experiment [18] it was 124%. In addition, the growth in experiment [19] is 18.7%; in experiment [20] it was 29.1%.
For the molecule `CN(C)c1ccc(C2Nc3ccccc3-n3cccc32)cc1` (stereo not given), the growth in [1] was 89.7%; in [2] it was 99.9%; in experiment [3], 107%; in [4], 94.7%; in [5] it was 95.6%; in experiment [6] it was 66.4%. In addition, the growth in [7] was 93.2%; in experiment [8], 79%; in experiment [9] it was 103%; in experiment [10], 107%; in experiment [11], 118%; in experiment [12], 87.8%. For the same molecule, the growth was 89.5% in experiment [13]; 64.2% in [14]; 55.7% in experiment [15]; 86.6% in [16]; 83.3% in [17]; 113% in experiment [18]. Also, the figures for the growth in experiment [19] and in [20] were 109% and 104%, respectively.
In the case of `COc1ccc(/C=C/C(=O)c2c(O)c(C)c(O)c3c2OC2=CC(O)=C(C(C)=O)C(=O)[C@]23C)cc1`, the growth in [1] is -21.3% (active); in experiment [2] it was -27.2% (active); in experiment [3], -33% (active); in experiment [4], -14.9% (active); in experiment [5], -27.9% (active); in [6], -2.15% (active). The growth was -85.5% (active) in experiment [7]; -59.9% (active) in experiment [8]; -43.4% (active) in [9]; -50.7% (active) in [10]; -54.6% (active) in experiment [11]; -2.89% (active) in experiment [12]. Besides, the growth is -31.3% (active) in experiment [13]; -22.5% (active) in experiment [14]; -9.84% (active) in experiment [15]; 0.0747% (active) in experiment [16]; 6.28% (active) in experiment [17]; -56.2% (active) in experiment [18]. Besides, the growth in experiment [19] is -29.9% (active); in [20] it was -27.9% (active).
Turning to `CC(C)[C@H]1COC(=O)N1[C@@H]1C(=O)N([C@@H](CCC(=O)N2CCN(C3CCCC3)CC2)C(=O)N[C@@H]2CCCc3ccccc32)[C@@H]1/C=C/c1cccc(Br)c1`, the growth was 20.9% in experiment [1]; -15.3% (active) in experiment [2]; 50% in experiment [3]; 44.7% in experiment [4]; 27.5% in [5]; 29.7% in experiment [6]. Further, the growth is -82.2% (active) in [7]; 47.3% in experiment [8]; -32% (active) in experiment [9]; 32.2% in [10]; -7.94% (active) in [11]; 48.2% in experiment [12]. Besides, the growth in experiment [13] is 38%; in [14] it was 31%; in [15], 30.9%; in [16], 48.9%; in experiment [17], 62.5%; in experiment [18], 0.642% (active). For the same molecule, the growth in experiment [19] is 32.8%; in experiment [20], 17.9%.
With `Oc1cc(O)c2c(=S)cc(-c3ccc(Cl)cc3)oc2c1`, the growth in [1] is 25.4%; in [2], 92.8%; in experiment [3], 48.3%; in experiment [4], 17.5%; in experiment [5], 19.6%; in experiment [6] it was 28.4%. Moreover, the growth in experiment [7] is 3.09% (active); in [8], 22.6%; in experiment [9] it was 38.6%; in [10], 40.5%; in experiment [11], 4.4% (active); in experiment [12], 70.2%. The growth in experiment [13] is 25.5%; in experiment [14], 18%; in experiment [15] it was 58.9%; in experiment [16], 23.6%; in experiment [17] it was 76.5%; in experiment [18], 59.1%. The growth in experiment [19] is 15.8%; in experiment [20], 24.1%.
